Test results from PubChem BioAssay (EPA / NIEHS).
Several values for one entry are separate records, joined by “and”; a condition that tells them apart may be missing. Equal values may be shown once. Records with an inconclusive call do not appear. The source holds several records for some structures; these can differ, active in one and inactive in another. Activity calls are given as the source filed them. The calls were made as follows, unless noted: active = hit-call score of the fitted dose curve at least 0.9, where 1 is the maximum; inactive = score below 0.9.

Columns and labels:
[1] = CCTE_Shafer_MEA_dev_active_electrodes_number: CCTE's Neural Network Formation Assay for Number of Active Electrodes, Shafer Lab (AID 2284040; active = hit-call score of the fitted dose curve at least 0.9, where 1 is the maximum;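 as to AC50: potency for loss of active electrodes versus DMSO so lower counts are hits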)
Method in brief: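 Rat cortical primary cultures, 1.5 x 10^5 cells/well, PEI-coated MEA, laminin drop. Continuous exposure DIV 0–12; full media/compound change DIV 5, 9. Readout: electrodes with mean firing ≥5 spikes/min; AUC across days; loss vs DMSO.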

[2] = CCTE_Shafer_MEA_dev_per_burst_interspike_interval: CCTE's Neural Network Formation Assay for Burst Interspike Interval, Shafer Lab (AID 2284044);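 also: mean spike spacing inside bursts as AUC over recordings on days 5 7 9 12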;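 as to AC50: potency for a decrease of within-burst interspike interval below DMSO level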
Method in brief: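 Developmental network-formation MEA in primary rat cortical cultures with exposure spanning days 0–12. Within-burst ISI is averaged per well and integrated across recording days by area under the curve, with DMSO as negative control baseline.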

[3] = CCTE_Shafer_MEA_dev_burst_duration_mean: CCTE's Neural Network Formation Assay for Mean Burst Duration, Shafer Lab (AID 2284045);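 as to AC50: curve fitted for loss meaning shorter burst duration than DMSO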
Method in brief: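 Primary rat cortical neurons on 48-well 16-electrode MEA plates, exposed from day 0 with renewal at DIV 5 and 9; spontaneous activity recorded on days 5, 7, 9, 12. Well-mean burst duration across bursting electrodes, collapsed as trapezoidal AUC; DMSO baseline.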

[4] = CCTE_Shafer_MEA_dev_interburst_interval_mean: CCTE's Neural Network Formation Assay for Mean Interburst Interval, Shafer Lab (AID 2284046);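 also: well-mean interburst interval of bursting electrodes as AUC over four recording days; curve fitted for decrease in interburst interval relative to DMSO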
Method in brief: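 Primary rat cortical neurons on PEI-coated 48-well MEA plates (laminin added with cells at plating) (16 electrodes/well), exposed from plating day 0 with renewal at DIV 5 and 9. Mean inter-burst interval averaged over bursting electrodes, AUC across days 5, 7, 9, 12; DMSO baseline.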

[5] = CCTE_Shafer_MEA_dev_inter_network_spike_interval_mean: CCTE's Neural Network Formation Assay for Mean Inter-network Spike Interval, Shafer Lab (AID 2284047);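 as to AC50: potency for a decrease in mean inter-network spike interval below DMSO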
Method in brief: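 Mean time between consecutive network-spike peaks, recorded extracellularly (adaptive spike detection) on DIV 5, 7, 9 and 12, summarized as trapezoidal AUC. Rat cortical cultures on MEAs dosed continuously days 0–12, re-dosed at feeds; loss-of-signal fit relative to DMSO.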

[6] = CCTE_Shafer_MEA_dev_network_spike_number: CCTE's Neural Network Formation Assay for Number of Network Spikes, Shafer Lab (AID 2284048);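 also: synchronized bursts across electrodes counted on days 5 7 9 12 and integrated as AUC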;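 as to AC50: fit as a loss of signal meaning fewer network spikes than DMSO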
Method in brief: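 Primary rat cortical neurons on PEI/laminin 48-well MEA plates, dosed from plating day 0 for 12 days, renewed at DIV 5 and 9. Network spike counts recorded DIV 5, 7, 9, 12, collapsed as trapezoidal AUC; DMSO baseline.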

[7] = CCTE_Shafer_MEA_dev_spike_duration_mean: CCTE's Neural Network Formation Assay for Mean Spike Duration, Shafer Lab (AID 2284051);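 also: mean network spike duration pooled as area under curve over DIV 5 to 12 recordings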;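 as to AC50: potency for a decrease in mean network spike duration versus DMSO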
Method in brief: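 Spontaneous activity was recorded on days 5, 7, 9 and 12 from rat cortical cultures grown on microelectrode arrays and dosed continuously from day 0, with media and compound renewed after the DIV 5 and 9 recordings. Network-spike duration was collapsed by area under the curve.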

[8] = CCTE_Shafer_MEA_dev_network_spike_duration_std: CCTE's Neural Network Formation Assay for Standard Deviation of Network Spike Duration, Shafer Lab (AID 2284052);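 also: hits are decreases in network spike duration SD versus DMSO vehicle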
Method in brief: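 Network spike duration variability was collapsed across recordings on days 5, 7, 9 and 12 by trapezoidal area-under-curve and fitted downward against DMSO. Cultures were rat cortical neurons on PEI-coated MEA plates, dosed continuously from plating, refed with compound DIV 5/9.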

[9] = CCTE_Shafer_MEA_dev_per_network_spike_spike_number_mean: CCTE's Neural Network Formation Assay for Mean Number of Spikes in a Network Spike, Shafer Lab (AID 2284053);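 as to AC50: fitted as decrease in spikes per network spike relative to DMSO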
Method in brief: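 Mean spike count within each network spike, taken in a 0.05 s window at its peak, was recorded on days 5, 7, 9 and 12 and integrated as trapezoidal area under the curve. Rat cortical cultures on MEA plates received continuous compound from day 0, refreshed at medium changes on DIV 5 and 9.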

[10] = CCTE_Shafer_MEA_dev_per_network_spike_spike_percent: CCTE's Neural Network Formation Assay for Percent of Spikes in a Network Spike, Shafer Lab (AID 2284054)
Method in brief: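 Rat primary cortical neurons were grown on 48-well MEA plates (16 electrodes/well), exposed from plating day 0 through day 12, with treatment renewed on DIV 5 and 9. Percent of spikes within 0.05 s network-spike peaks was measured, summarised as AUC across days 5, 7, 9, 12.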

[11] = UKN5_HCS_SBAD2_cell_viability: Viability Assessment in the University of Konstanz (UKN) Leist Lab Neurite Outgrowth Assay in human iPSC-derived immature Dorsal Root Ganglia Neurons (UKN5) (AID 2284056)
Method in brief: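 iPSC-derived immature peripheral neurons (SBAD2) seeded on Matrigel with CHIR99021, SU5402 and DAPT, dosed 1 h later for 24 h. Viability from Hoechst H-33342 and calcein-AM live staining, high-content imaging; bidirectional fit versus DMSO.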

[12] = CCTE_Shafer_MEA_acute_AB: CCTE's Alamar Blue Assay for Cytotoxicity in the Neural Acute Assay, Shafer Lab (AID 2284069; active = hit-call score of the fitted dose curve at least 0.9, where 1 is the maximum;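 also: active compounds lower the viability signal compared with DMSO wells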)
Method in brief: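 Resazurin reduction (CellTiter Blue, 1:6 in fresh medium) read at ex 544/em 590 nm marks viability loss relative to DMSO. Cells: primary rat cortical neuron networks on microelectrode arrays, treated after baseline recording at 13 or 15 days in vitro.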

[13] = UKN5_HCS_SBAD2_neurite_outgrowth: University of Konstanz (UKN) Leist Lab Neurite Outgrowth Assay in human iPSC-derived immature Dorsal Root Ganglia Neurons (UKN5) (AID 2284070); conditions: actives raise or lower the signal
Method in brief: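 SBAD2 neurons, 24 h compound treatment, calcein-AM neurite area via HCS imaging; DMSO baseline, gain or loss of signal.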

[14] = CCTE_Shafer_MEA_dev_AB: CCTE's Alamar Blue Assay for Cytotoxicity in the Neural Network Formation Assay, Shafer Lab (AID 2284083; active = hit-call score of the fitted dose curve at least 0.9, where 1 is the maximum;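 also: resazurin reduction fluorescence as viability of cultured neurons; twelve days of exposure from plating with re-dosing on DIV 5 and 9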)
Method in brief: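 Resazurin fluorescence, relative to DMSO, gauges viability after twelve days of exposure that began at plating of rat cortical neurons (1.5 x 10^5 cells/well, 48-well MEA); treatment renewed with full medium exchange on DIV 5 and 9.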

[15] = CCTE_Shafer_MEA_acute_LDH: CCTE's Lactate Dehydrogenase Assay for Cytotoxicity in the Neural Acute Assay, Shafer Lab (AID 2284086; active = hit-call score of the fitted dose curve at least 0.9, where 1 is the maximum;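 also: active means LDH release rises above DMSO vehicle level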)
Method in brief: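 Released lactate dehydrogenase, read at 490 nm, indicated cytotoxicity after acute 40-min compound treatment of rat cortical neuron networks grown on 48-well MEA plates.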

[16] = test system: DIO2 (gene 1734); experiment: CCTE_GLTED_hDIO2: CCTE's human Deiodinase 2 (DIO2) Inhibition Assay, Great Lakes Toxicology and Ecology Division (GLTED) Lab (AID 2284050; active = hit-call score of the fitted dose curve at least 0.9, where 1 is the maximum)
Method in brief: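 In this cell-free test, chemicals are exposed to human deiodinase type 2 for 3 hours. Released iodide is determined spectrophotometrically via the Sandell-Kolthoff method, and signal loss relative to DMSO is fitted.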

[17] = test system: DIO3 (gene 1735); experiment: CCTE_GLTED_hDIO3: CCTE's human Deiodinase 3 (DIO3) Inhibition Assay, Great Lakes Toxicology and Ecology Division (GLTED) Lab (AID 2284055; active = hit-call score of the fitted dose curve at least 0.9, where 1 is the maximum;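 as to AC50: potency is for inhibition seen as loss of released iodide signal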)
Method in brief: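 Enzyme activity is tracked as iodide release from substrate by recombinant human DIO3 over 3 h with chemical present. A second Sandell-Kolthoff step converts iodide to an absorbance signal, fitted relative to DMSO.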

## CC(Oc1cccc(Cl)c1)C(=O)O (configuration not stated)
[1]
  outcome: inactive
[2]
  outcome: inactive
[3]
  outcome: inactive
[4]
  outcome: inactive
[5]
  outcome: inactive
[6]
  outcome: inactive
[7]
  outcome: inactive
[8]
  outcome: inactive
[9]
  outcome: inactive
[10]
  outcome: inactive

## CC(=NC#N)N(C)Cc1ccc(Cl)nc1
[1]
  outcome: inactive
[2]
  outcome: inactive
[3]
  outcome: inactive
[4]
  outcome: inactive
[5]
  outcome: inactive
[6]
  outcome: inactive
[7]
  outcome: inactive
[8]
  outcome: inactive
[9]
  outcome: inactive
[10]
  outcome: inactive
[11]
  outcome: inactive
[12]
  outcome: inactive
[13]
  outcome: inactive
[14]
  outcome: inactive

## CN1COCN(Cc2cnc(Cl)s2)C1=N[N+](=O)[O-]
[1]
  outcome: inactive
[2]
  outcome: inactive
[3]
  outcome: inactive
[4]
  outcome: inactive
[5]
  outcome: inactive
[6]
  outcome: inactive
[7]
  outcome: inactive
[8]
  outcome: inactive
[9]
  outcome: inactive
[10]
  outcome: inactive
[15]
  outcome: inactive

## CCOP(=S)(Oc1cnc(C(C)(C)C)nc1)OC(C)C (configuration not stated)
[1]
  AC50: 93.2 µM (active) and 14.9 µM (active)
[2]
  AC50: 12 µM (active)
  outcome: inactive
[3]
  outcome: inactive
[4]
  AC50: 50 µM (active) and 16.6 µM (active)
[5]
  outcome: inactive
[6]
  AC50: 14.8 µM (active)
  outcome: inactive
[7]
  AC50: 74.9 µM (active) and 9.65 µM (active)
[8]
  outcome: inactive
[9]
  AC50: 67.3 µM (active) and 9.31 µM (active)
[10]
  AC50: 84.5 µM (active) and 23 µM (active)
[12]
  outcome: inactive
[14]
  AC50: 80.1 µM (active) and 25.9 µM (active)
[15]
  outcome: inactive

## CNC(=O)ON=C(SC)C(=O)N(C)C
[15]
  outcome: inactive

## C[N+]1(C)CCCCC1
[1]
  AC50: 15 µM (active)
[2]
  outcome: inactive
[3]
  outcome: inactive
[4]
  outcome: inactive
[5]
  outcome: inactive
[6]
  outcome: inactive
[7]
  outcome: inactive
[8]
  outcome: inactive
[9]
  outcome: inactive
[10]
  outcome: inactive
[12]
  outcome: inactive
[14]
  outcome: inactive
[15]
  outcome: inactive

## COP(=O)(OC)OC(Br)C(Cl)(Cl)Br (configuration not stated)
[1]
  AC50: 7.62 µM (active) and 14.8 µM (active)
[2]
  AC50: 9.62 µM (active) and 16 µM (active)
[3]
  AC50: 12.8 µM (active)
  outcome: inactive
[4]
  AC50: 8.78 µM (active) and 10.1 µM (active)
[5]
  AC50: 2.15 µM (active)
  outcome: inactive
[6]
  AC50: 3.48 µM (active) and 13.2 µM (active)
[7]
  AC50: 8.37 µM (active) and 12.8 µM (active)
[8]
  AC50: 4.26 µM (active) and 9.92 µM (active)
[9]
  AC50: 8.92 µM (active) and 10.3 µM (active)
[10]
  AC50: 8.6 µM (active) and 12 µM (active)
[14]
  AC50: 7.73 µM (active) and 16.4 µM (active)

## CC(C)[C@H](C(=O)O[C@H](C#N)c1cccc(Oc2ccccc2)c1)c1ccc(Cl)cc1
[1]
  AC50: 14.6 µM (active)
[2]
  AC50: 17.6 µM (active)
[3]
  outcome: inactive
[4]
  AC50: 17.9 µM (active)
[5]
  outcome: inactive
[6]
  AC50: 0.703 µM (active)
[7]
  AC50: 4.47 µM (active)
[9]
  AC50: 3.72 µM (active)
[10]
  AC50: 732 nM (active)
[14]
  AC50: 20.9 nM (active)

## CC(C)=CC1C(C(=O)OCN2C(=O)C3=C(CCCC3)C2=O)C1(C)C (configuration not stated)
[1]
  outcome: inactive
[2]
  outcome: inactive
[3]
  outcome: inactive
[4]
  outcome: inactive
[5]
  outcome: inactive
[6]
  outcome: inactive
[16]
  AC50: 70 µM (active)
[7]
  outcome: inactive
[8]
  outcome: inactive
[9]
  outcome: inactive
[10]
  outcome: inactive
[17]
  outcome: inactive
[14]
  outcome: inactive
[15]
  outcome: inactive

## CCc1cccc(CC)c1N(COC)C(=O)CCl
[16]
  AC50: 61.1 µM (active)
[17]
  AC50: 52.3 µM (active)

## CCCCSP(=O)(SCCCC)SCCCC
[1]
  AC50: 34.3 µM (active) and 15.2 µM (active)
[2]
  AC50: 50 µM (active) and 18.8 µM (active)
[3]
  outcome: inactive
[4]
  AC50: 63.3 µM (active) and 49.9 µM (active)
[5]
  outcome: inactive
[6]
  outcome: inactive
[7]
  AC50: 50 µM (active) and 16.1 µM (active)
[8]
  outcome: inactive
[9]
  AC50: 50 µM (active) and 17 µM (active)
[10]
  AC50: 68.3 µM (active) and 49.9 µM (active)
[14]
  AC50: 50 µM (active) and 63.1 µM (active)

## COc1cc(OC)nc(Sc2cccc(Cl)c2C(=O)O)n1
[12]
  outcome: inactive
[15]
  outcome: inactive

## CN(C)NC(=O)CCC(=O)O
[12]
  outcome: inactive
